# Results published in paper PMC12820563, “FoxP3 forms a head-to-head dimer in vivo and stabilizes its multimerization on adjacent microsatellites”.
# Over roughly 16,000 sequences, “rpm ratio (pull-down/input)” has its median near 0.94; the highest 2% begin near 1.7. The entries come from a sample that favours the highest values as a whole.
# Molecular target: T1, MBP-FoxP1dN (Mus musculus, UniProt P58462 326-579)
# T1 sequence: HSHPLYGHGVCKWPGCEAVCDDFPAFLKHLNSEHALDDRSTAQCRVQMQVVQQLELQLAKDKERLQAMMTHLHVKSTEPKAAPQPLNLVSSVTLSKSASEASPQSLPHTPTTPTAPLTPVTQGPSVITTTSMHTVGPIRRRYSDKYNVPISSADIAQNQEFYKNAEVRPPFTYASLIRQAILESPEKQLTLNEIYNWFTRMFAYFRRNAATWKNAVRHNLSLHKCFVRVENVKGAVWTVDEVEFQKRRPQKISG
# Test: PD-seq (MBP pull-down with sequencing); 20 mM Tris-HCl pH 7.5, 100 mM NaCl, 1.5 mM MgCl2, 0.4 uM protein, 0.1 uM dsDNA library, 30 min, room temperature, amylose pull-down; high values mean tight binding
# Settings: protein: recombinant; tags: His6-MBP; chain copies: 2; dsDNA, one strand shown
# Outline: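 The N-terminus-lacking fragment of mouse FoxP3 or FoxP1 carried a His6-MBP tag and was expressed in E. coli. At 0.4 µM it was incubated with 0.1 µM Klenow-filled degenerate double-stranded DNA library for 30 min at room temperature in Tris pH 7.5 buffer with NaCl and MgCl2, and complexes were caught on amylose resin, washed three times, released with proteinase K, PCR-barcoded and Illumina-sequenced. Binding is reads-per-million enrichment of pull-down over input with replicates pooled.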
row,Sequence,binding signal
1,GATGATTGTTCTCCCAGCTGATGAATTTGTTTTATCGAGTAAACAAATTTTCCTAATCTTTCTGTTCAAGCGCCATCTAC,1.78 RPM ratio (pull-down/input)
2,GATGATTGTTCTCCCAGCTGATGAATTCTTTACGTCGAGTAAACAAATTTTCCTAATCTTTCTGTTCAAGCGCCATCTAC,0.992 RPM ratio (pull-down/input)
3,GATGATTGTTCTCCCAGCTGATGAATTGTATTTATCGAGTAAACAAATTTTCCTAATCTTTCTGTTCAAGCGCCATCTAC,2.72 RPM ratio (pull-down/input)
4,GATGATTGTTCTCCCAGCTGATGAATTACTACAATCGAGTAAACAAATTTTCCTAATCTTTCTGTTCAAGCGCCATCTAC,1.55 RPM ratio (pull-down/input)
5,GATGATTGTTCTCCCAGCTGATGAATTAGTAACATCGAGTAAACAAATTTTCCTAATCTTTCTGTTCAAGCGCCATCTAC,1.45 RPM ratio (pull-down/input)
6,GATGATTGTTCTCCCAGCTGATGAATTGGTGTTGTCGAGTAAACAAATTTTCCTAATCTTTCTGTTCAAGCGCCATCTAC,2.78 RPM ratio (pull-down/input)
7,GATGATTGTTCTCCCAGCTGATGAATTCCAAGTATCGAGTAAACAAATTTTCCTAATCTTTCTGTTCAAGCGCCATCTAC,0.949 RPM ratio (pull-down/input)
8,GATGATTGTTCTCCCAGCTGATGAATTGCTTTTTTCGAGTAAACAAATTTTCCTAATCTTTCTGTTCAAGCGCCATCTAC,1.45 RPM ratio (pull-down/input)
9,GATGATTGTTCTCCCAGCTGATGAATTCCTTCTCTCGAGTAAACAAATTTTCCTAATCTTTCTGTTCAAGCGCCATCTAC,0.736 RPM ratio (pull-down/input)
10,GATGATTGTTCTCCCAGCTGATGAATTCCTTGTTTCGAGTAAACAAATTTTCCTAATCTTTCTGTTCAAGCGCCATCTAC,0.969 RPM ratio (pull-down/input)
11,GATGATTGTTCTCCCAGCTGATGAATTGATCTTATCGAGTAAACAAATTTTCCTAATCTTTCTGTTCAAGCGCCATCTAC,1.08 RPM ratio (pull-down/input)
12,GATGATTGTTCTCCCAGCTGATGAATTGATGTTGTCGAGTAAACAAATTTTCCTAATCTTTCTGTTCAAGCGCCATCTAC,2.52 RPM ratio (pull-down/input)
13,GATGATTGTTCTCCCAGCTGATGAATTGAAAGCATCGAGTAAACAAATTTTCCTAATCTTTCTGTTCAAGCGCCATCTAC,1.2 RPM ratio (pull-down/input)
14,GATGATTGTTCTCCCAGCTGATGAATTGTCGTTGTCGAGTAAACAAATTTTCCTAATCTTTCTGTTCAAGCGCCATCTAC,1.38 RPM ratio (pull-down/input)
15,GATGATTGTTCTCCCAGCTGATGAATTTTTTTTGTCGAGTAAACAAATTTTCCTAATCTTTCTGTTCAAGCGCCATCTAC,0.87 RPM ratio (pull-down/input)
16,GATGATTGTTCTCCCAGCTGATGAATTGTTATTCTCGAGTAAACAAATTTTCCTAATCTTTCTGTTCAAGCGCCATCTAC,2.03 RPM ratio (pull-down/input)
17,GATGATTGTTCTCCCAGCTGATGAATTGGGGACCTCGAGTAAACAAATTTTCCTAATCTTTCTGTTCAAGCGCCATCTAC,0.742 RPM ratio (pull-down/input)
18,GATGATTGTTCTCCCAGCTGATGAATTTATTATATCGAGTAAACAAATTTTCCTAATCTTTCTGTTCAAGCGCCATCTAC,1.22 RPM ratio (pull-down/input)
19,GATGATTGTTCTCCCAGCTGATGAATTAAGCCTATCGAGTAAACAAATTTTCCTAATCTTTCTGTTCAAGCGCCATCTAC,0.873 RPM ratio (pull-down/input)

row,Sequence,binding signal
1,GATGATTGTTCTCCCAGCTGATGAATTGTATACGTCGAGTAAACAAATTTTCCTAATCTTTCTGTTCAAGCGCCATCTAC,1.82 RPM ratio (pull-down/input)
2,GATGATTGTTCTCCCAGCTGATGAATTTTGATATTCGAGTAAACAAATTTTCCTAATCTTTCTGTTCAAGCGCCATCTAC,1.19 RPM ratio (pull-down/input)
3,GATGATTGTTCTCCCAGCTGATGAATTACATAAATCGAGTAAACAAATTTTCCTAATCTTTCTGTTCAAGCGCCATCTAC,1.64 RPM ratio (pull-down/input)
4,GATGATTGTTCTCCCAGCTGATGAATTAGGTATATCGAGTAAACAAATTTTCCTAATCTTTCTGTTCAAGCGCCATCTAC,0.972 RPM ratio (pull-down/input)
5,GATGATTGTTCTCCCAGCTGATGAATTAGCAGGATCGAGTAAACAAATTTTCCTAATCTTTCTGTTCAAGCGCCATCTAC,0.814 RPM ratio (pull-down/input)
6,GATGATTGTTCTCCCAGCTGATGAATTACAAAATTCGAGTAAACAAATTTTCCTAATCTTTCTGTTCAAGCGCCATCTAC,1.37 RPM ratio (pull-down/input)
7,GATGATTGTTCTCCCAGCTGATGAATTTGTGTTCTCGAGTAAACAAATTTTCCTAATCTTTCTGTTCAAGCGCCATCTAC,1.48 RPM ratio (pull-down/input)
8,GATGATTGTTCTCCCAGCTGATGAATTATTATTGTCGAGTAAACAAATTTTCCTAATCTTTCTGTTCAAGCGCCATCTAC,3.2 RPM ratio (pull-down/input)
9,GATGATTGTTCTCCCAGCTGATGAATTGTTAGTTTCGAGTAAACAAATTTTCCTAATCTTTCTGTTCAAGCGCCATCTAC,1.7 RPM ratio (pull-down/input)
10,GATGATTGTTCTCCCAGCTGATGAATTCGCGGACTCGAGTAAACAAATTTTCCTAATCTTTCTGTTCAAGCGCCATCTAC,0.757 RPM ratio (pull-down/input)
11,GATGATTGTTCTCCCAGCTGATGAATTTTTTACGTCGAGTAAACAAATTTTCCTAATCTTTCTGTTCAAGCGCCATCTAC,0.984 RPM ratio (pull-down/input)
12,GATGATTGTTCTCCCAGCTGATGAATTATATCTATCGAGTAAACAAATTTTCCTAATCTTTCTGTTCAAGCGCCATCTAC,0.985 RPM ratio (pull-down/input)
13,GATGATTGTTCTCCCAGCTGATGAATTACAATGTTCGAGTAAACAAATTTTCCTAATCTTTCTGTTCAAGCGCCATCTAC,1.4 RPM ratio (pull-down/input)
14,GATGATTGTTCTCCCAGCTGATGAATTGCGATTTTCGAGTAAACAAATTTTCCTAATCTTTCTGTTCAAGCGCCATCTAC,1.25 RPM ratio (pull-down/input)
15,GATGATTGTTCTCCCAGCTGATGAATTCCCTTTCTCGAGTAAACAAATTTTCCTAATCTTTCTGTTCAAGCGCCATCTAC,0.783 RPM ratio (pull-down/input)
16,GATGATTGTTCTCCCAGCTGATGAATTTTTGCAATCGAGTAAACAAATTTTCCTAATCTTTCTGTTCAAGCGCCATCTAC,1.26 RPM ratio (pull-down/input)
17,GATGATTGTTCTCCCAGCTGATGAATTCTCTCCCTCGAGTAAACAAATTTTCCTAATCTTTCTGTTCAAGCGCCATCTAC,0.835 RPM ratio (pull-down/input)
18,GATGATTGTTCTCCCAGCTGATGAATTTTGCGCGTCGAGTAAACAAATTTTCCTAATCTTTCTGTTCAAGCGCCATCTAC,1.04 RPM ratio (pull-down/input)
19,GATGATTGTTCTCCCAGCTGATGAATTAGATTTATCGAGTAAACAAATTTTCCTAATCTTTCTGTTCAAGCGCCATCTAC,1.13 RPM ratio (pull-down/input)
